Data taken from the supplement of paper PMC6555819.

These sequences were tested on VDR:RXRa (NR concentration 270 nM, RXRa partner concentration 90 nM) (assay: PBM binding z-score (relative to random genomic background probes); higher = stronger binding; sequences stand for … in GC…GCGATTGACAGCGTAGAATGAAGG).
Experimental: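 Protein-binding microarray (Agilent 4x180K custom design, double-stranded 60-nt probes: 5' GC cap, 34-nt variable region, 24-nt constant primer region; full probe sequence given). Purified or IVT nuclear receptor:RXRα heterodimers (3:1 NR:RXRα, mostly 270:90 nM) or homodimers were incubated for 1 h in PBS with 2% milk and no ligand, then detected with Alexa488 antibodies. Fluorescence from o1-orientation probes (~5 replicates averaged) was converted to z-scores against 500 random hg19 background probes. Variable regions are seed direct-repeat (DR0–DR5) sites, all their single-nucleotide variants and half-site ablations.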

| Sequence | PBM binding z-score |
| --- | --- |
| CCTTACGGGTCACGAGGTTAGAGCACGACGAGCG | 4.98 |
| TCGAGTAGGTTACCAATGGGGGATTCAGCTTTCT | 0.83 |
| TAATATAGGTAATACAGGTGAAAGTCGGCATCTA | 0.659 |
| AATACAGGGTCACTAGGCCAGAGAAGGTACGAAT | 4.08 |
| TCTATTAGTTGGTTAGGGCAACCGAAACAGCGGA | 0.428 |
| AATACAGGGTCATGGTAGGCCAGAGTACGCACAG | 4.95 |
| CATACAGGGTCAGCGAGGCCAGAGTAGGGACGGC | 5.93 |
| GATACAGGGTCCGCTAGAGGCCAGAGTATGGAAA | -0.544 |
| TCATATAGGTAAACAGGTGAATGTCCGTAAGTTA | 0.948 |
| AGAATGAGGTTATGAAGATCAGGGAATTGCGGTC | 1.44 |
| CCTGCTAGGTCATGGTGAGCTAATCTACAGTATG | 1.37 |
| CTCGAAAGGTCGGTTGAGGTAAGTATACGGATAA | 1.57 |
| CCTTGTTGGTCAAGGTCACACACGCTATAGGTAC | 3.83 |
| ATATGTAGGTTGGCTGGGGTCATTCAGACTAGGC | 5.67 |
| CAGCCTAGGTCAGGGCGAGTATAGGAGGAACGTT | 0.552 |
| CCTCCTGGGCCACGAAAGGTCATTGATTCAGTGA | 4.04 |
| CGTCCAAGGTCAAAGGTCAGTGACGAGATGACGG | 6.67 |
| ATATGTAGGTTATCGGGTCATTCCGTTTGCGCAT | 3.86 |
| TCGAGTAGGTTAGTCGGGGCATACAGCCAACATA | 1.74 |
| GTTTACGGGTCAAAGGTTATAGCATGAATAGAAT | 5.82 |

| Sequence | PBM binding z-score |
| --- | --- |
| GCTTTCGGGTCAAAGGTTATAGCATGAATAGAAT | 5.79 |
| CCTTACGGGTCACTGACAGGTTATAGTATTTGGA | 3.85 |
| CCTAGTTGGTCACGGTCACACACGCTATAGGTAC | 1.12 |
| AGAATGAGGTTCCCAAAGATCAGGGAAACGCTTG | -0.0526 |
| TCTGCTAGGTAAGTTGGTCAGCTAACGAGCTGCC | -0.464 |
| GCAGACAGGTGAAACGCAGGTAACGCAGGGTGGC | -0.489 |
| TCTAGTTCGTCAAAGGTCACACACTCGAAATGCG | 5.77 |
| TCTATTAGTTTATTAGGGCAACCGAAACAGCGGA | 1.03 |
| TCATATAGGTAAAAGGTGAAAGTCGGTGTGGTAA | 1.82 |
| AGAATGAGGTTACGATCAGGGAAACAGAATACAT | 1.43 |
| CCTAGTGGGCCATTCAGAGGTCATTGATCATATG | 3.85 |
| ATACCAAGGTGAACGTGAGGTCGTTGATACTAAC | 4.41 |
| CGGACTAGGTCAAGGACAGTGAATCTCCGCACGC | 0.867 |
| ACTATTAGTTCAGACGAGGGCAACCGATAGGTTG | 2.84 |
| CAAACTAGGTCACGAAATGTCAAAGTCGAATGAC | 3.47 |
| CGTAAAAGTTCAACTAAGGTAACGTAAAGCACGC | 4.33 |
| CAAACTAGGTCAAAGGTCGAAGTCGAGCCAACCA | 5.03 |
| TCTTGTAGATCAACTGGAGGTTAAGAAAGATCGA | 0.589 |
| CGAACTAGGTCAGAACTGGACAGTGAAGGATGAT | 0.181 |
| TCTAGCAGCCCAGAGGGTCACTCAAGAGGTACGG | 1.1 |
